Screens from PubChem.
NIH3T3 tox: Cytotoxic Profiling in NIH 3T3 Cell Line of Diverse Libraries Using Quantitative High-Throughput Screening; NIH 3T3 viability, CellTiter-Glo ATP luminescence, 48-72 h; Potency, µM (series often up to 96.7 µM), inactives show at the top dose activity change, negative = cytotoxicity, hits mostly inhibitors; actives 4.3% (n = 94,000); further: on the % scale 0 is the no-effect control and ±100 the full control effect; nearly all actives have a fitted effect of over 55% in size
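Cells were seeded at 400 per well, treated with pin-transferred compound, and kept 48 or 72 hr at 37 °C before CellTiter-Glo addition and luminescence imaging of cellular ATP.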
HEK cytotox: Cytotoxic Profiling in HEK 293 Cell Line of Diverse Libraries Using Quantitative High-Throughput Screening | Potency, µM (titrated, usually from 115 µM), for inactives: at the top dose activity change, negative = cytotoxicity, actives largely listed as inhibitors | actives 6.6% (n = 94,000) | HEK 293 viability, ATP luminescence (CellTiter-Glo), 48-72 h; further: on the % scale 0 is the no-effect control and ±100 the full control effect; nearly all actives have a fitted effect of over 60% in size
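Luminescence from cellular ATP, measured with CellTiter-Glo, indicates HEK 293 viability. Cells plated at 250 cells/well are treated with compound for 48 or 72 hr at 37 degree Celsius before reagent addition.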
FLuc inh-1: Firefly luciferase inhibition profiling of diverse chemical library using quantitative high-throughput screening; actives 2.5% (n = 76,000); Luciferin 4-monooxygenase (Photinus pyralis), P08659; purified P. pyralis luciferase, luminescence, biochemical; Potency, µM (top dose mostly 115 µM), actives largely listed as inhibitors; further: on the % scale 0 is the no-effect control and ±100 the full control effect; nearly all actives have a fitted effect of over 65% in size
Target sequence (P08659 whole entry, looked up): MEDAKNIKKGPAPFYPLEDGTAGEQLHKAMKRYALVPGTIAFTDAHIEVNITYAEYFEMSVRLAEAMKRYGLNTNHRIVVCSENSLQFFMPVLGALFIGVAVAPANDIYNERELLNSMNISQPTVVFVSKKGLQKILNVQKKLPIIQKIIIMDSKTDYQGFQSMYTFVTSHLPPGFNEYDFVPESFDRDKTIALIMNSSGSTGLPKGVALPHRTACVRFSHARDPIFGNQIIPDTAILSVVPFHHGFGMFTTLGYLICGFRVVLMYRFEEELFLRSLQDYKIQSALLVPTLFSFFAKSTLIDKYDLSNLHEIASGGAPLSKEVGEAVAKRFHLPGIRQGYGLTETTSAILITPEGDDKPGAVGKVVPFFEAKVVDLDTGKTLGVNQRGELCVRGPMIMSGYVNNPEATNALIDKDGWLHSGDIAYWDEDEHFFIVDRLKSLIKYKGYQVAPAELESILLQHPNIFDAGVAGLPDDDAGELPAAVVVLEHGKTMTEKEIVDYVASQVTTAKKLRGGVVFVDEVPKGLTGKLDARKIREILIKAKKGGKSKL
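Luminescence read by CCD imager after adding enzyme (10nM final) to wells holding compound, titrated in qHTS. Substrates 10uM each D-luciferin and ATP; buffer 50mM Tris acetate pH 7.5, 10mM Mg acetate, Tween-20, BSA.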
NPR1 antag: Natriuretic polypeptide receptor (hNpr1) antagonism - Primary qHTS | Atrial natriuretic peptide receptor 1 (Homo sapiens), P16066 | HEK293 hNpr1 GloSensor cGMP, ANP-stimulated luminescence | Potency, µM (series often up to 46.3 µM), for inactives: at the top dose activity change, negative = inhibition, most hits filed as inhibitors | actives 1.6% (n = 76,000); calls by dose curve; further: on the % scale 0 is the no-effect control and ±100 the full control effect; nearly all actives have a fitted effect of over 60% in size
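HEK293 cells stably expressing human Npr1 and cGMP GloSensor pGS-40F, loaded 2 h with 2% GloSensor reagent, given compound 30 min at room temperature. Luminescence read before and 20 min after 0.1 nM hNppA.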
FLuc SDR no ATP: Firefly luciferase (FLuc-C-HiBiT) SDR gain of signal screen - without ATP; Purified FLuc-C-HiBiT, Nano-Glo HiBiT luminescence, no ATP; shares compounds with FLuc inh-1; Potency, µM (series often up to 32.7 µM), for the others: at the top dose activation (signal gain), most hits filed as activators; AID 1963318, 2024; actives 7.8% (n = 1,300); further: nearly all actives have a fitted effect of over 55% in size
FLuc SDR ATP: Firefly luciferase (FLuc-C-HiBiT) SDR gain of signal screen - plus ATP; Potency, µM (titrated, usually from 32.7 µM), for the others: at the top dose activation (gain of signal), most hits filed as activators; actives 8.7% (n = 1,300); shares compounds with FLuc inh-1; purified FLuc-C-HiBiT + ATP, HiBiT complementation luminescence; AID 1963319, 2024;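 further: signal reports ligand binding via conformational change of the enzyme rather than luciferase catalysis; % of control where 0% means no effect; nearly all actives have a fitted effect of over 55% in size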
FLuc inh-2: Firefly luciferase (FLuc-C-HiBiT) enzymatic inhibition screen - Functional assay; shares compounds with FLuc inh-1; purified FLuc-C-HiBiT enzyme, luciferin luminescence; Potency, µM (doses to about 32.7 µM), without a hit: at the highest dose activity change, negative = inhibition, hits mostly inhibitors; actives 42% (n = 1,300); AID 1963320, 2024; further: on the % scale 0 is the no-effect control and ±100 the full control effect; nearly all actives have a fitted effect of over 70% in size
Npr1 antag conf: Natriuretic polypeptide receptor (hNpr1) antagonism - Confirmation | shares compounds with NPR1 antag | HEK293 hNpr1 cGMP GloSensor luminescence, ANP-stimulated | actives 76% (n = 1,400) | Potency, µM (highest dose often 57.6 µM), for the others: at the highest dose activity change, negative = inhibition, usual class: inhibitors; calls by dose curve; further: nearly all actives have a fitted effect of over 70% in size
Npr2 selectivity: Natriuretic polypeptide receptor (hNpr2) antagonism - Subtype selectivity assay | shares compounds with NPR1 antag | HEK293 hNpr2 GloSensor cGMP luminescence, CNP-stimulated | Potency, µM (top dose mostly 57.6 µM), without a hit: at the top dose activity change, negative = inhibition, most hits filed as inhibitors | actives 67% (n = 1,400); calls by dose curve; further: nearly all actives have a fitted effect of over 70% in size
FLuc counter: Natriuretic polypeptide receptor (hNpr1) antagonism - Confirmation firefly luciferase (FLuc) inhibition counterscreen | actives 0.7% (n = 1,400) | Potency, µM (top dose mostly 57.6 µM), for the others: at the highest dose activity change, negative = inhibition, hits mostly inhibitors | AID 1347047, 2019 | shares compounds with NPR1 antag | purified FLuc enzyme, luminescence, Km substrate; further: 0% is about no effect
GloSensor ctrl: Natriuretic polypeptide receptor (hNpr1) antagonism - Counterscreen GloSensor control cell line; shares compounds with NPR1 antag; HEK293 GloSensor cGMP, SNP-stimulated, luminescence; Potency, µM (series often up to 57.6 µM), without a hit: at the highest dose activity change, negative = inhibition, most hits filed as inhibitors; actives 69% (n = 1,400); AID 1347051, 2019; calls by dose curve; further: on the % scale 0 is the no-effect control and ±100 the full control effect; nearly all actives have a fitted effect of over 70% in size
* = called active by the depositor; i = inactive; u = inconclusive; x = not tested or not shown; [ ] = dose if it differs, or a comment. This is a sample that favours compounds with a hit; in the whole collection about 11% have one here. Unless noted, the call rests on the fitted dose curve; in most records, active means well fitted curve in the direction sought with a large enough effect; inconclusive means small, poorly fitted or top-dose-only effect, or another doubt; inactive means no such curve, though single readings can be large; an effect the other way counts as inactive or inconclusive. Potency means the concentration at half of the fitted maximal effect.

SMILES | NIH3T3 tox | HEK cytotox | FLuc inh-1 | NPR1 antag | others
CN(C)c1ccc(C(=O)NC[C@H]2C[C@@H]3CCN2C[C@@H]3c2cc(C3CCCCC3)nn2C)cc1 | u | u | i | 1.9%
CC(C)S(=O)(=O)N1CC[C@@H]2COCCN(C)[C@@H]2C1 | 2.4% | -2.1% | i | -0.5%
CC(C)(C)c1cn(C[C@H]2CC3CCN2C[C@@H]3C(=O)Nc2nccs2)nn1 (stereo not given in full) | -14.6%[174 µM] | u | i | 2.1%[70.6 µM]
COc1cc2c(cc1OCc1ccccc1)N([S+](=O)([O-])c1cccnc1)CC21CCN(C)CC1 | 14.1µM* | u | i | 1.8%
OC[C@@H]1[C@H]2CN(Cc3ccoc3)CCN2C[C@H]1c1ccccc1 | -10.2% | u | x | x
O=C(Cc1c(F)cccc1Cl)N1[C@H]2CC[C@@H]1c1cnc(-c3ccccc3)nc1C2 | u | u | i | -6.8%
c1nc(N2C[C@@H](c3ccc4c(c3)OCO4)[C@@H]3[C@H]2C2CCN3CC2)c2[nH]cnc2n1 | -10.1% | -5.6% | i | 0.3% | FLuc SDR no ATP=12.8%;FLuc SDR ATP=9.6%;FLuc inh-2=3.2%
Cc1cc(-c2cc3c(cn2)CN(CC(C)C)CCN3)ccn1 | u | u | 4.47µM* | 0.6%[70.6 µM] | FLuc SDR no ATP=u;FLuc SDR ATP=17.2%[49.3 µM];FLuc inh-2=16.1µM*
COc1ccc(-c2cc3c(cn2)CN(C)CCN3)cc1OC | u | -42.9%[172 µM] | u | -11.1%[70.6 µM]
O=C(C1CCC1)N1[C@H]2CC[C@@H]1c1cnc(-c3ccccc3)nc1C2 | -20.6% | u | i | u
O=C1Nc2ccccc2C12CCN(Cc1ccc(C(F)(F)F)cc1)CC2 | u | u | x | x | Npr1 antag conf=24.3µM*;Npr2 selectivity=24.3µM*;FLuc counter=-0.9%;GloSensor ctrl=24.3µM*
Cn1nc(C2CCCCC2)cc1[C@H]1CN2CC[C@H]1C[C@@H]2CNC(=O)COc1ccccc1 | u | 44.7µM* | i | -0.3%
Cc1cc(C(=O)N2[C@H]3CC[C@@H]2c2cnc(-c4ccc(F)cc4)nc2C3)n[nH]1 | u | u | i | 12.6µM* | Npr1 antag conf=24.3µM*;Npr2 selectivity=24.3µM*;FLuc counter=-1.7%;GloSensor ctrl=24.3µM*
Cc1cc(C(=O)N2[C@H]3CC[C@@H]2c2cnc(-c4ccccc4)nc2C3)n[nH]1 | -30.1% | u | x | x
O=c1ccc(-c2ccccc2F)c2n1C[C@H]1C[C@@H]2CN(S(=O)(=O)c2ccccc2)C1 | -5.7%[174 µM] | -14.0%[172 µM] | i | 4.7%[70.6 µM]
O=C(C1CCC1)N1[C@H]2CC[C@@H]1c1cnc(-c3ccc(F)cc3)nc1C2 | -43.1% | u | i | 17.8µM* | Npr1 antag conf=19.3µM*;Npr2 selectivity=19.3µM*;FLuc counter=1.4%;GloSensor ctrl=15.3µM*
Cc1ncccc1C(=O)N1[C@H]2CC[C@@H]1c1cnc(-c3ccc(F)cc3)nc1C2 | u | u | i | -29.3%
Cc1cccc(OCC(=O)N2[C@H]3CC[C@@H]2c2cnc(-c4ccc(F)cc4)nc2C3)c1 | u | u | i | u | Npr1 antag conf=u;Npr2 selectivity=u;FLuc counter=3.9%;GloSensor ctrl=u
COc1cccc(Nc2cc3c(cn2)CN(C)CCN3)c1 | u | u | 4.47µM* | -17.5%[70.6 µM] | FLuc SDR no ATP=19.9%[65.7 µM];FLuc SDR ATP=15.0%[65.7 µM];FLuc inh-2=22.6µM*
COc1ccccc1CNC(=O)[C@H]1CN2CCC1C[C@@H]2Cn1cc(-c2cccc(N)c2)nn1 (stereo not given in full) | -11.5% | 4.0% | i | 5.7%
COCCn1c(C)cc(C(=O)N2[C@H]3CC[C@@H]2c2cnc(-c4ccc(F)cc4)nc2C3)c1C | u | 25.1µM* | i | 11.2µM* | Npr1 antag conf=12.2µM*;Npr2 selectivity=15.3µM*;FLuc counter=1.4%;GloSensor ctrl=13.7µM*
C=C[C@H]1CN2CC[C@H]1C[C@@H]2CNCc1ccc(-c2ccccc2)cc1 | u | u | i | 0.8%[70.6 µM]
CCCS(=O)(=O)N1C[C@@H]2C[C@H](C1)c1c(-c3ccc(Cl)cc3)ccc(=O)n1C2 | 2.9%[174 µM] | -7.5%[172 µM] | i | 5.8%[70.6 µM]
COc1cc2c(cc1Oc1ccccc1)NC(=O)C21CCN(c2cnccn2)CC1 | u | u | i | -20.7%[70.6 µM] | Npr1 antag conf=u;Npr2 selectivity=u;FLuc counter=3.0%[86.2 µM];GloSensor ctrl=u
COc1ccc(CC(=O)N2CCC3(CC2)c2nccn2-c2ccccc2CN3C)cc1 | u | -7.0% | i | u | Npr1 antag conf=u;Npr2 selectivity=u;FLuc counter=1.4%;GloSensor ctrl=-0.5%
CC(C)(C)CC(=O)N1C[C@@H]2C[C@H](C1)c1ccc(NC(=O)Nc3cccc(F)c3)c(=O)n1C2 | u | u | 14.1µM* | 4.6% | FLuc SDR no ATP=13.7%;FLuc SDR ATP=8.3%;FLuc inh-2=-15.1%
COc1cc2c(cc1OC1CCCC1)NC(=O)C21CCN(c2cc(NC3CC3)ncn2)CC1 | u | u | i | -13.1%
Cc1ccccc1Cn1cccc(C(=O)Nc2nc3ccccc3s2)c1=O | x | x | x | x | FLuc SDR no ATP=u;FLuc SDR ATP=u;FLuc inh-2=0.881µM*
